Source: PubChem (The Scripps Research Institute Molecular Screening Center)
ULK1 primary: human ULK1 kinase inhibition, primary screen; O75385; AlphaScreen Atg13 phosphorylation by ULK1, luminescence; inhibition, % at 5.96 µM; actives 1.9% (n = 30,000); in the data active = inhibition above about 43%;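 also: 0% = median of compound wells and 100% = no enzyme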
ASK1 inh: inhibitors of human ASK1 kinase; Q99683; AlphaScreen MKK6 phosphorylation by ASK1, luminescence; inhibition, % at 7.44 µM; actives 0.99% (n = 22,000); AID 1159602; in the data active = inhibition above about 35%;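 also: 0% = median of compound wells and 100% = no enzyme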
An asterisk follows results filed as active. In the library only some 2.5% were active in any assay of this set; here they are far more common.

What do the screens show for `Fc1cnc(Nc2ccc(N3CCOCC3)cc2)nc1-c1cccc(N2CCOCC2)c1`?
ULK1 primary: 2.4; ASK1 inh: 10.3

How did Cc1cnc(-c2ccc(C(N)=O)cc2)nc1NCCOc1ccccc1 do in these assays?
ULK1 primary: -33.7; ASK1 inh: 1.3

How did CC(C)n1c(N2CCCC2CO)nc2c(NCCc3ccc(O)cc3)ncnc21 (centres undefined) do in these assays?
ULK1 primary: -7.5; ASK1 inh: -3.9

How did O=C(Nc1ccc(-c2cn[nH]c2)cc1OCCN1CCCC1)[C@H]1COc2ccccc2O1 do in these assays?
ULK1 primary: 6.9; ASK1 inh: -11.7

How did Cc1ccc(-c2ncn(-c3ccc(Nc4nccc(-c5cc(F)cc(-c6cn[nH]c6C)c5)n4)cc3)n2)cn1 do in these assays?
ULK1 primary: -11.8; ASK1 inh: 16.9

Results for CCOc1ccnc2c1c(=O)n(Cc1cc(C)ccc1C)c(=O)n2C ?
ULK1 primary: 3.9

What do the screens show for `Cc1cncc2cccc(S(=O)(=O)N3CCCN(C(=O)CN)C[C@@H]3C)c12`?
ULK1 primary: 66.8*; ASK1 inh: 2.5

What do the screens show for `Cc1c(C(=O)O)[nH]c2ccc(Cl)cc12`?
ULK1 primary: -0.8

How did CCOP(=O)(OCC)C(NC(=O)c1ccccc1)C(=O)c1ccccc1 (centres undefined) do in these assays?
ULK1 primary: -0.6

What do the screens show for `COc1ccc(-c2nc(Nc3ccccc3)c3cc(OC)c(OC)cc3n2)cc1`?
ULK1 primary: -37.9; ASK1 inh: -6.6

What do the screens show for `CS(=O)(=O)Nc1ccc(-c2ccnc(Nc3ccc(C(O)(C(F)(F)F)C(F)(F)F)cc3)n2)cc1`?
ULK1 primary: 32.8; ASK1 inh: -28.8

Results for COc1ccc(CCNc2nc(Nc3ccccc3)nc3nc[nH]c23)cc1 ?
ULK1 primary: 4.3; ASK1 inh: 22.1

Results for O=C(NCCCN1CCCC1=O)c1ccnc(Nc2ccncc2)c1 ?
ULK1 primary: 5.8; ASK1 inh: 6.4

What do the screens show for `Cc1cnc(-c2ccc(N3CCOCC3)nc2)nc1Nc1ccc(Oc2ccccc2)cc1`?
ULK1 primary: -7.5; ASK1 inh: 1.7

What do the screens show for `OC1CCCN(c2ncn(-c3ccc(Nc4nccc(-c5cccc(N6CCOCC6)c5)n4)cc3)n2)C1` (centres undefined)?
ULK1 primary: -27.7; ASK1 inh: 0.8

Results for CN(C)CCOc1cc(-c2ccncc2)ccc1NC(=O)C1COc2c(F)cccc2C1 (centres undefined) ?
ULK1 primary: -12.9; ASK1 inh: -11.9

What do the screens show for `COc1ccc(CCN(C)C(=O)C2CCN(Cc3ccccn3)CC2)cc1OC`?
ULK1 primary: 5.4

How did FC(F)(F)c1cccc(CNc2nc(N3CCc4ccccc4C3)nc3nc[nH]c23)c1 do in these assays?
ULK1 primary: -5.5; ASK1 inh: 1.8

How did O=C(NC1CC1)c1cccc(NS(=O)(=O)c2ccc(-c3ncnc4[nH]ccc34)cc2)c1 do in these assays?
ULK1 primary: 43.5*; ASK1 inh: 7.8

Results for O=c1[nH]ccc2c(S(=O)(=O)N3CCCNCC3)cccc12 ?
ULK1 primary: 45.8*; ASK1 inh: -18.4

What do the screens show for `Nc1nccc(Nc2ccnc(Nc3ccc(N4CCOCC4)cc3)c2)n1`?
ULK1 primary: 43.3*; ASK1 inh: 17.5

How did O=C(Cc1cn(-c2ccc(NCCCN3CCCC3=O)nn2)c2ccccc12)Nc1ccc(Oc2ccccc2)cc1 do in these assays?
ULK1 primary: -12.9; ASK1 inh: 16.4

What do the screens show for `N[C@H]1CCC[C@@H](C(=O)Nc2ccc3cnccc3c2)C1`?
ULK1 primary: 66.0*; ASK1 inh: 5.5

What do the screens show for `COc1cc(Nc2ccnc(-c3ccc(C(=O)NC4CC4)cc3)n2)cc(OC)c1OC`?
ULK1 primary: 45.2*; ASK1 inh: -0.3

Results for O=C(Nc1ccc2[nH]ncc2c1)[C@@H]1CCCN1C(=O)C(O)c1ccc(F)cc1 (some centres undefined) ?
ULK1 primary: -18.9; ASK1 inh: -1.1

Results for COc1ccc(-c2cc(=O)c3ccc(NC(C)=O)cc3o2)cc1 ?
ULK1 primary: -0.5

Results for COc1ccc(-c2cnc(Oc3ccccc3)nc2)cc1 ?
ULK1 primary: -30.9

What do the screens show for `CCN(CC)c1nc(NCCN2CCOCC2)nc(Nc2ccc(-n3ccnc3)cc2)n1`?
ULK1 primary: 0.5; ASK1 inh: 8.7

What do the screens show for `COc1cc(Nc2nc(NCCCN3CCCC3=O)c3[nH]cnc3n2)cc(OC)c1OC`?
ULK1 primary: 74.3*; ASK1 inh: -32.5

Results for CSc1cccc(C(=O)Nc2nc3c(s2)CN(Cc2ccccc2)CC3)c1 ?
ULK1 primary: 6.6

How did O=C(CCl)Nc1nc(-c2ccc(Br)cc2)cs1 do in these assays?
ULK1 primary: 44.6*

Results for COc1ccc(CC(=O)Nc2ncc3ccc(-c4cn[nH]c4)cc3c2Cl)cc1 ?
ULK1 primary: 83.0*; ASK1 inh: 0.7

How did CN1CCN(C(=O)c2ccc(-c3cc(NCc4nc5ccccc5[nH]4)ncn3)cc2)CC1 do in these assays?
ULK1 primary: -9.7; ASK1 inh: 4.9

What do the screens show for `CCC(=O)/C=C/n1c(=S)oc2ccccc21`?
ULK1 primary: 48.4*

Results for Nc1cc(C2=C3C=C(Br)N=C3C(=O)NCC2)c(O)[nH]1 ?
ULK1 primary: 30.9; ASK1 inh: 16.9

How did N#Cc1cc(-c2ccnc(Nc3ccc(N4CCOCC4)cc3)n2)cc(N2CCNCC2)c1 do in these assays?
ULK1 primary: 77.6*; ASK1 inh: 34.8

How did Cc1ccccc1OCc1nc2ccc(-c3ccnc(N)n3)cc2[nH]1 do in these assays?
ULK1 primary: 43.5*; ASK1 inh: 7.9

Results for CCCNc1nc(N2CCOCC2)nc2nc[nH]c12 ?
ULK1 primary: 12.1; ASK1 inh: 0.4

How did Cc1ccc(-c2cccc3cnc(Nc4ccc(C(=O)N5CCCC5)cc4)nc23)cn1 do in these assays?
ULK1 primary: 63.2*; ASK1 inh: -14.1

What do the screens show for `CC(=O)Nc1ccc(Nc2cc(Nc3ccncc3)nc(N)n2)cc1`?
ULK1 primary: 2.2; ASK1 inh: -0.9

Results for c1nc2nc(Nc3ccc(N4CCOCC4)cc3)nc(NCCN3CCOCC3)c2[nH]1 ?
ULK1 primary: 17.5; ASK1 inh: -0.4

How did O=C(Nc1cnn(-c2cccc(C(=O)Nc3ccc(N4CCOCC4)cc3)c2)c1)Nc1ccccc1Cl do in these assays?
ULK1 primary: 2.8; ASK1 inh: 2.0

How did COc1cc2nc(Nc3cccc(N(C)C)c3)nc(NC3CC3)c2cc1OC do in these assays?
ULK1 primary: 6.7; ASK1 inh: 49.2*

Results for COc1ccc(-c2cnc(NCc3ccco3)nc2)cc1 ?
ULK1 primary: 1.5

What do the screens show for `CC(C)n1cnc2c(Nc3ccccc3)nc(-c3ccccc3)nc21`?
ULK1 primary: 5.0; ASK1 inh: -12.1

How did CC(C)S(=O)(=O)Nc1ccc(-c2ccnc(Nc3ccc(S(N)(=O)=O)cc3)n2)cc1 do in these assays?
ULK1 primary: 50.3*; ASK1 inh: -8.6

How did CCCNC(=O)Cc1cn(-c2ccc(Nc3ccnn3C)nn2)c2ccccc12 do in these assays?
ULK1 primary: 14.3; ASK1 inh: -3.9

What do the screens show for `O=C(Nc1ccccc1)C1CCN(c2ccc(Nc3ccc4ncccc4c3)nn2)CC1`?
ULK1 primary: 10.4; ASK1 inh: -5.9

How did Cc1ccc(-c2ncn(-c3ccc(Nc4nccc(-c5ccc(NS(C)(=O)=O)cc5)n4)cc3)n2)cn1 do in these assays?
ULK1 primary: 11.8; ASK1 inh: 3.4

How did FC(F)(F)c1ccc(Cn2cnc3c(NCc4cccc(C(F)(F)F)c4)nc(-c4ccc(N5CCOCC5)nc4)nc32)cc1 do in these assays?
ULK1 primary: -1.7; ASK1 inh: 27.7
